Measurements taken from the antibiotic and cytotoxicity screens of Wong et al. (2023).
The campaign covered roughly 39,000 compounds. About 500 (1.3%) were called active. Many of the other results were omitted from the sample, so actives are more common in it than they were.

test system: S. aureus RN4220; experiment: growth inhibition call (relative growth <= 0.2); settings: 50 µM

SMILES	growth inhibition call
CC(C)N1C[C@H](C)[C@@H](CN(C)Cc2ccc(Oc3ccccc3)cc2)Oc2c(NC(=O)C3CCN(C)CC3)cccc2C1=O	inactive
C[C@H](CO)N1C[C@H](C)[C@H](CN(C)S(=O)(=O)c2ccc(Cl)cc2)Oc2c(NC(=O)C3CCOCC3)cccc2C1=O	inactive
OC[C@H]1O[C@@H]2O[C@H]3[C@H](O)[C@@H](O)[C@@H](O[C@H]4[C@H](O)[C@@H](O)[C@@H](O[C@H]5[C@H](O)[C@@H](O)[C@@H](O[C@H]6[C@H](O)[C@@H](O)[C@@H](O[C@H]7[C@H](O)[C@@H](O)[C@@H](O[C@H]1[C@H](O)[C@H]2O)O[C@@H]7CO)O[C@@H]6CO)O[C@@H]5CO)O[C@@H]4CO)O[C@@H]3CO	inactive
O=C(C[C@H]1C[C@@H]2c3cc(NS(=O)(=O)c4ccc(F)cc4)ccc3O[C@@H]2[C@H](CO)O1)NCc1cccc(F)c1	inactive
COc1ccccc1CNC(=O)C[C@@H]1CC[C@@H]2[C@H](COC[C@@H](O)CN2C(=O)Nc2ccc(Cl)cc2)O1	active
COCC#Cc1ccc2c(c1)O[C@H](CN(C)C(=O)c1ccccc1F)[C@H](C)CN([C@H](C)CO)S2(=O)=O	inactive
C[C@H]1CCCCO[C@H](CN(C)C(=O)Nc2ccccc2)[C@@H](C)CN([C@@H](C)CO)C(=O)c2cc(NC(=O)Cc3ccccc3)ccc2O1	inactive
Cc1ccc2nc([C@H](N)C(C)C)[nH]c2c1	inactive
Cc1ccc(S(=O)(=O)Nc2ccc3c(c2)C(=O)N([C@@H](C)CO)C[C@H](C)[C@@H](CN(C)CC2CCCCC2)OCCCC[C@H](C)O3)cc1	inactive
S=c1[nH]cc(-c2ccccc2)[nH]1	active
COc1ccc(S(=O)(=O)Nc2ccc3c(c2)C(=O)N([C@@H](C)CO)C[C@H](C)[C@@H](CN(C)S(C)(=O)=O)OCCCC[C@@H](C)O3)cc1	inactive
C=CCNC(=O)[C@@H]1[C@H]2C(=O)O[C@H](c3ccccc3)[C@H](c3ccccc3)N2[C@H](c2ccc(O)cc2)[C@@]12C(=O)Nc1ccc(C#CC3=CCCCC3)cc12	inactive
C[C@@H]1CCCCO[C@@H](CN(C)C(=O)c2ccccc2)[C@@H](C)CN([C@@H](C)CO)C(=O)c2cc(NC(=O)Nc3ccc(C(F)(F)F)cc3)ccc2O1	inactive
COc1cc(/C=C/c2cc(/C=C/c3ccc(O)c(OC)c3)n(Cc3ccc4c(c3)OCO4)c(=S)n2)ccc1O	inactive
CCOC(=O)CSc1nnc2c3sc4nc(N5CCOCC5)c5c(c4c3ncn12)CC(C)(C)OC5	inactive
CON=C(C(=O)NC1C(=O)N2C(C(=O)OC(C)OC(C)=O)=C(COC(N)=O)CSC12)c1ccco1 (stereo not drawn)	inactive
CCCN(C)C[C@H]1OCCCC[C@@H](C)Oc2ccc(NC(=O)Nc3ccc(C(F)(F)F)cc3)cc2C(=O)N([C@@H](C)CO)C[C@H]1C	inactive
C[C@H](CO)N1C[C@H](C)[C@H](CN(C)C(=O)Nc2ccc(C(F)(F)F)cc2)OCc2cnnn2CCCC1=O	inactive
C[C@H](CO)N1C[C@H](C)[C@H](CN(C)Cc2ccc(-c3ccccc3)cc2)Oc2c(NS(=O)(=O)c3ccc(F)cc3)cccc2C1=O	inactive
C[C@@H]1CN([C@@H](C)CO)C(=O)c2cc(NC(=O)CCC(F)(F)F)ccc2O[C@H]1CN(C)C(=O)Nc1ccc(C(F)(F)F)cc1	inactive
COCC#Cc1cnc2c(c1)C(=O)N([C@H](C)CO)C[C@H](C)[C@@H](CN(C)S(=O)(=O)c1cn(C)cn1)O2	inactive
C[C@@H]1CCCCO[C@H](CN(C)C(=O)CCC(F)(F)F)[C@@H](C)CN([C@@H](C)CO)C(=O)c2cc(NS(=O)(=O)c3ccc(F)cc3)ccc2O1	inactive
Cc1ccc(S(=O)(=O)N(C)C[C@H]2Oc3ccc(NS(=O)(=O)c4c(C)noc4C)cc3CC(=O)N([C@@H](C)CO)C[C@H]2C)cc1	inactive

SMILES	growth inhibition call
NCCNc1cccc2ccccc12	inactive
O=C(N[C@@H](c1cccnc1)c1ccc2c(c1)OCO2)C1CCN(CCOc2ccc(Cl)cc2Cl)CC1	active
C[C@H](CO)N1C[C@H](C)[C@@H](CN(C)S(=O)(=O)c2cn(C)cn2)Oc2ccc(NC(=O)Nc3ccc4c(c3)OCO4)cc2CC1=O	inactive
Cc1noc(C)c1S(=O)(=O)Nc1ccc2c(c1)CC(=O)N([C@H](C)CO)C[C@@H](C)[C@@H](CN(C)Cc1ccncc1)O2	inactive
COc1ccc(CN(C)C[C@@H]2Oc3ccc(NS(C)(=O)=O)cc3CC(=O)N([C@@H](C)CO)C[C@H]2C)cc1	inactive
COCCOC(=O)N1C(=O)[C@@]2(c3cc(C#CCNC(N)=O)ccc31)[C@H](c1ccccc1OCCO)N1[C@H](c3ccccc3)[C@H](c3ccccc3)OC(=O)[C@H]1[C@@H]2C(N)=O	inactive
CCCN(C)C[C@@H]1OCCCC[C@@H](C)Oc2ccc(NS(=O)(=O)c3cn(C)cn3)cc2C(=O)N([C@@H](C)CO)C[C@@H]1C	inactive
C[C@@H]1CN([C@H](C)CO)C(=O)CCCn2nncc2CO[C@H]1CN(C)C(=O)Nc1cccc(C(F)(F)F)c1	active
CCC[C@@H]1C[C@@H](C(=O)N[C@@H]([C@H]2O[C@H](SC)[C@H](OP(=O)(O)O)[C@@H](O)[C@H]2O)[C@H](C)Cl)N(C)C1	inactive
CC1(C)SC2C(NC(=O)C(NC(=O)N3CCNC3=O)c3ccccc3)C(=O)N2C1C(=O)[O-].[Na+] (stereo not drawn)	active
CO[C@@H]1CN(C)C(=O)c2ccc(NC(=O)C3CCOCC3)cc2OC[C@@H](C)N(C(=O)Nc2ccc(C(F)(F)F)cc2)C[C@H]1C	active
Cc1ccc(S(=O)(=O)N(C)C[C@H]2Oc3ccc(NC(=O)Nc4cccc5ccccc45)cc3C(=O)N([C@@H](C)CO)C[C@H]2C)cc1	inactive
O=c1cc(CN2CC[C@H](N3CCOCC3)[C@H](CCCO)C2)nc2c(O)cccn12	inactive
C[C@H](CO)N1C[C@H](C)[C@H](CN(C)C(=O)Nc2ccccc2)Oc2c(NS(=O)(=O)c3cn(C)cn3)cccc2C1=O	inactive
Cn1c(-c2ccccc2)c[nH]c1=S	inactive
Cc1ccc(Cl)c(Nc2ccccc2C(=O)[O-])c1Cl.[Na+]	inactive
COc1ccccc1CNC(=O)C[C@H]1CC[C@H]2[C@@H](COC[C@@H](O)CN2C(=O)Nc2ccc(Cl)cc2)O1	inactive
CN1CCN(CC#N)C(=O)C12CCN([C@H]1CCOC1)CC2	inactive
O=C(C[C@H]1C[C@@H]2c3cc(NS(=O)(=O)c4ccc(F)cc4)ccc3O[C@@H]2[C@@H](CO)O1)NC1CCCCC1	inactive
COCC#Cc1ccc([C@H]2[C@H]3CN(C(=O)c4ccncc4)CC(=O)N3[C@H]2CO)cc1	inactive
Cc1noc(C)c1S(=O)(=O)Nc1ccc2c(c1)C(=O)N([C@@H](C)CO)C[C@H](C)[C@@H](CN(C)Cc1ccc3c(c1)OCO3)O2	inactive
Nc1ncnc2c1ncn2[C@H]1O[C@@H](CO)[C@H](O)[C@@H]1O	inactive
CCOC(=O)c1cc2c(c(-c3ccccc3)n1)[C@@H](CCO[Si](C)(C)C(C)(C)C)N(S(=O)(=O)C(C)(C)C)C2	inactive
